Legend:
[1] = test system: CLZ3 (HCA2 human fibroblast dual HR-NHEJ reporter); assay: NHEJ repair efficiency (GFP+ cells) relative to control (log10 fold); higher = more non-homologous end joining; details: 5 µM; doxycycline 0.5 ug/mL
[2] = test system: CLZ3 (HCA2 human fibroblast dual HR-NHEJ reporter); assay: HR repair efficiency (tdTomato+ cells) relative to control (log10 fold); higher = more homologous recombination; details: 5 µM; doxycycline 0.5 ug/mL
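Wherever HR repair efficiency (tdTomato+ cells) relative to control is given: compound given one day before doxycycline, which switches on I-SceI endonuclease expression to create double-strand breaks within the integrated reporter.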
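Wherever NHEJ repair efficiency (GFP+ cells) relative to control is given: compound given one day ahead of doxycycline, which switches on I-SceI endonuclease to cut the chromosomally integrated reporter and create DSBs.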

| SMILES | NHEJ repair efficiency (log10) [1] | HR repair efficiency (log10) [2] |
| --- | --- | --- |
| COc1c2ccoc2cc2oc(=O)ccc12 [Bergapten] | -0.153 | 0.125 |
| O=c1c(-c2ccc(O[C@@H]3O[C@H](CO)[C@@H](O)[C@H](O)[C@H]3O)cc2)coc2cc(O)cc(O)c12 [Sophoricoside] | 0.185 | 0.0013 |
| C[C@H](CCC(=O)NCCS(=O)(=O)O)[C@H]1CC[C@H]2[C@@H]3C[C@H](O)[C@@H]4C[C@H](O)CC[C@]4(C)[C@H]3CC[C@]12C [Taurohyodeoxycholic Acid] | 0.0397 | 0.133 |
| O=c1c(O)c(-c2ccc(O)c(O)c2)oc2cc(O)cc(O)c12 [Quercetin] | -0.047 | 0.086 |
| CC(C)=CCC[C@](C)(O[C@@H]1O[C@H](CO[C@@H]2OC[C@H](O)[C@H](O)[C@H]2O)[C@@H](O)[C@H](O)[C@H]1O)[C@H]1CC[C@]2(C)[C@@H]1[C@H](O)C[C@@H]1[C@@]3(C)CC[C@H](O[C@@H]4O[C@H](CO)[C@@H](O)[C@H](O)[C@H]4O[C@@H]4O[C@H](CO)[C@@H](O)[C@H](O)[C@H]4O)C(C)(C)[C@@H]3CC[C@]12C [Ginsenoside Rb2] | 0.0156 | 0.096 |
| CC(=O)C1=C(O)C=C2Oc3c(C(C)=O)c(O)c(C)c(O)c3C2(C)C1=O (stereo in doubt) [Usnic Acid] | 0.00929 | 0.00791 |
| COc1c2c(cc3c1-c1c(cc4c(c1OC)OCO4)C[C@H](C)[C@H](C)C3)OCO2 [Schisandrin C] | -0.137 | 0.0438 |
| CC(C)=CCC[C@](C)(O[C@@H]1O[C@H](CO)[C@@H](O)[C@H](O)[C@H]1O)[C@H]1CC[C@]2(C)[C@@H]1[C@H](O)C[C@@H]1[C@@]3(C)CC[C@H](O)C(C)(C)[C@@H]3[C@@H](O[C@@H]3O[C@H](CO)[C@@H](O)[C@H](O)[C@H]3O)C[C@]12C [Ginsenoside Rg1] | 0.099 | 0.0737 |
| O=c1cc(-c2ccc(O)cc2)oc2cc(O)c(O)c(O)c12 [Scutellarein] | -0.103 | -0.025 |
| CC(C)(O)[C@@H]1CC[C@](C)([C@H]2[C@@H](O)C[C@@]3(C)[C@@H]4C[C@H](O)[C@H]5C(C)(C)[C@@H](O)CC[C@@]56C[C@@]46CC[C@]23C)O1 [Cycloastragenol] | -0.045 | 0.136 |
| COc1ccc2c(c1OC)CN(C)CCc1cc3c(cc1C(=O)C2)OCO3 [Allocryptopine] | 0.0337 | 0.04 |
| O=C1c2c(O)cccc2C([C@@H]2O[C@H](CO)[C@@H](O)[C@H](O)[C@H]2O)c2cc(CO)cc(O)c21 (stereo partly specified) [Barbaloin] | 0.0217 | 0.119 |
| CC(C)[C@@H]1[C@H]2OC(=O)[C@@H]1[C@@H]1CC[C@@H]3CN(C)[C@H]2[C@@]31C [Dendrobine] | 0.165 | 0.272 |
| COc1cc(OC)c(CCC(=O)c2ccc(O)cc2)c(OC)c1 | -0.0337 | 0.0988 |
| C=CC(C)(C)c1cc(/C=C/C(=O)c2ccc(O)cc2)c(OC)cc1O [Licochalcone A] | -0.106 | 0.0473 |
| C/C=C/c1cc(OC)c2c(c1)C(C)C(c1ccc(O)c(OC)c1)O2 (stereo unspecified) [Dehydrodiisoeugenol] | -0.00267 | -0.0825 |
| O[C@@H]1[C@@H](O)[C@@H](OC/C=C/c2ccccc2)O[C@H](CO[C@@H]2OC[C@H](O)[C@H](O)[C@H]2O)[C@H]1O [Rosavin] | 0.0495 | 0.148 |
| COc1cc2c(=O)c(-c3ccc(O)cc3)coc2cc1O [Glycitein] | 0.0336 | 0.1 |
| CC(=O)O[C@H]1CC(=O)OC(C)(C)[C@@H]2CC(=O)[C@]3(C)[C@H](CC[C@@]4(C)[C@@H](c5ccoc5)OC(=O)[C@H]5O[C@]543)[C@@]12C [Nomilin] | -0.276 | -0.226 |
| CC(C)(O[C@@H]1O[C@H](CO)[C@@H](O)[C@H](O)[C@H]1O)[C@H]1Cc2cc3ccc(=O)oc3cc2O1 [Nodakenin] | -0.0969 | 0.0112 |
| C[C@@H]1O[C@@H](O[C@H]2[C@H](O[C@H]3CC[C@@]4(C)[C@@H](CC[C@]5(C)[C@@H]4CC=C4[C@@H]6CC(C)(C)CC[C@]6(C(=O)O)CC[C@]45C)[C@]3(C)CO)OC[C@H](O)[C@@H]2O)[C@H](O)[C@H](O)[C@H]1O [α-Hederin] | -0.0243 | -0.192 |
| CC(C)(O)[C@H](O)COc1c2ccoc2cc2oc(=O)ccc12 [Oxypeucedanin Hydrate] | -0.0248 | 0.00711 |
| C[C@@H]1O[C@@H](OC[C@H]2O[C@@H](Oc3cc(O)c4c(c3)O[C@H](c3ccc(O)cc3)CC4=O)[C@H](O)[C@@H](O)[C@@H]2O)[C@H](O)[C@H](O)[C@H]1O [Narirutin] | 0.00886 | -0.053 |

Source: the supplement of paper PMC7380943
